Data on 10 molecules can be found in PubChem BioAssay (NCATS).

Several values for one entry are separate records, joined by “and”; a condition that tells them apart may be missing. Equal values may be shown once. Results filed as inconclusive are left out. A number with no mark means an inactive call. Activity calls are given as the source filed them. Calls come from the whole dose curve; as a rule, active = well fitted curve in the direction sought with a large enough effect; inconclusive = small, poorly fitted or top-dose-only effect, or another doubt; inactive = no such curve, though single readings can be large; an effect the other way counts as inactive or inconclusive.

The target in assay [1] is Cytochrome P450 3A7 (Homo sapiens) (UniProt P24462). Kind of assay: Cytochrome P450 family 3 subfamily A member 7 (CYP3A7) small molecule antagonists: luciferase biochemical qHTS assay (AID 1963596). Note: % is set by controls: 0 for no effect and ±100 for the full control effect; nearly all actives have a fitted effect of over 40% in size. Put shortly:
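Luminescence read-out (relative luminescence units) after 20 min with detection reagent, which stops the reaction. Enzyme, proluciferin substrate and compound preincubated 10 min, RT; NADPH regeneration system then started 1 h reaction. Ketoconazole as positive control.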

Assay [2] can be described thus: Viability qHTS for spleen associated tyrosine kinase inhibitor (SYKi) naive MV4-11 cells (AID 1963823). Note: nearly all actives have a fitted effect of over 40% in size. Note: potency is the fitted concentration of half-maximal effect. Put shortly:
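SYKi-naive MV4-11 AML cells, 500 per well, were exposed to library compounds for 72 hr at 37 C, 5% CO2. Viability was then read by CellTiter-Glo luminescence after 10 min at room temperature.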
In general terms: In qHTS, concentration-response curves come from the screen itself.

Assay [3] in a line: Viability qHTS for spleen associated tyrosine kinase inhibitor (SYKi) drug resistant MV4-11 cells (AID 1963824). Note: nearly all actives have a fitted effect of over 35% in size. Note: potency is the fitted concentration of half-maximal effect. Put shortly: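 SYK-inhibitor-resistant MV4-11 AML cells were seeded at 500 per well onto compound and cultured 72 hours (37 °C, 5% CO2). CellTiter-Glo was then added, and after 10 min at room temperature, luminescence gave viability.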
Assay [4] in a line: Quantitative highthroughput screen to assess conditional lethalithy of NOMO1 cells grown in Human Plasma-Like Medium with dialyzed fetal bovine serum (HPLM+ds) (AID 1963878).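 For Viability: 100% = DMSO wells and 0% = empty wells on each plate.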 Note: nearly all actives have a fitted effect of over 35% in size. Note: potency is the fitted concentration of half-maximal effect. The gist of the method: (§1)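 Each medium arm—HPLM with 10% dialyzed FBS, or RPMI1640 with 5 mM glucose and 10% untreated or dialyzed FBS—was screened against an 11-point, 3-fold compound titration for 48 h at 37 °C, with CellTiter-Glo luminescence as endpoint.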

Assay [5] is described as follows: Quantitative highthroughput screen to assess conditional lethalithy of SEM cells grown in Human Plasma-Like Medium with dialyzed fetal bovine serum (HPLM+ds) (AID 1963882). For Viability: series mostly up to about 46 µM. Note: nearly all actives have a fitted effect of over 35% in size. Note: potency is the fitted concentration of half-maximal effect. Put shortly: as §1
Assay [6] is described as follows: Quantitative highthroughput screen to assess conditional lethalithy of SEM cells grown in RPMI1640 with dialyzed fetal bovine serum (RPMI+ds) (AID 1963884).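 For Viability: series mostly up to about 46 µM; 100% = DMSO control wells and 0% = empty wells without cells.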 Note: nearly all actives have a fitted effect of over 35% in size. Note: potency is the fitted concentration of half-maximal effect. Put shortly: as §1
Assay [7] can be described thus: Cellular viability qHTS for adrenocortical cancer (ACC) cell line SW-13 (AID 1963989).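 Note: cells grown in serum-free medium with ITS supplement; % is set by controls: 0 for no effect and ±100 for the full control effect; nearly all actives have a fitted effect of over 65% in size.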 The conditions noted are these: SW-13 ACC cells viability, CellTiter-Glo, 48 h; activity (max response): hits give low values. Put shortly: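 Here, serum-free SW-13 cultures were dosed up to 46 uM. Following 48 h, ATP-dependent luminescence (CellTiter-Glo) reported viable cells, and logistic modeling produced IC50 values.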

A short description of assay [8]: Cellular viability qHTS for adrenocortical cancer (ACC) cell line NCI-H295R (AID 1963990).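 Note: 0% = DMSO only wells and -100% = full killing with cytotoxic reference compound; nearly all actives have a fitted effect of over 60% in size.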 The gist of the method:
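Viability of NCI-H295R after 48 h of treatment (final up to 46 uM) measured through cellular ATP luminescence.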

A short description of assay [9]: Quantitative highthroughput screen to assess conditional lethalithy of NOMO1 cells grown in RPMI1640 with dialyzed fetal bovine serum (RPMI+ds) (AID 1963877).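 Note: series mostly up to about 46 µM; 100% = DMSO control wells and 0% = empty wells; nearly all actives have a fitted effect of over 30% in size.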 Put shortly:
as §1

Assay [10] is described as follows: Quantitative highthroughput screen to assess conditional lethalithy of P12 Ichikawa cells grown in Human Plasma-Like Medium with dialyzed fetal bovine serum (HPLM+ds) (AID 1963879). For Viability: series mostly up to about 46 µM. Note: nearly all actives have a fitted effect of over 35% in size. Note: potency is the fitted concentration of half-maximal effect. Particulars: Potency: viability. The gist of the method: as §1
Assay [11] in a line: Quantitative highthroughput screen to assess conditional lethalithy of P12 Ichikawa cells grown in RPMI1640 with dialyzed fetal bovine serum (RPMI+ds) (AID 1963880).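 For Viability: 100% = DMSO wells and 0% = empty wells on each plate.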 Note: nearly all actives have a fitted effect of over 35% in size. Note: potency is the fitted concentration of half-maximal effect. Particulars: Potency: P12-Ichikawa viability. The gist of the method:
as §1

Assay [12] in a line: Quantitative highthroughput screen to assess conditional lethalithy of P12 Ichikawa cells grown in RPMI1640 with untreated serum (RPMI+s) (AID 1963881).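 For Viability: series mostly up to about 46 µM; 100% = DMSO wells and 0% = empty wells without cells.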 Note: nearly all actives have a fitted effect of over 35% in size. Note: potency is the fitted concentration of half-maximal effect. The conditions noted are these: Potency: viability. Put shortly: as §1
Assay [13] can be described thus: Quantitative highthroughput screen to assess conditional lethalithy of SEM cells grown in RPMI1640 with unreated serum (RPMI+s) (AID 1963883).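 For Viability: 100% = DMSO wells and 0% = empty wells without cells.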 Note: nearly all actives have a fitted effect of over 35% in size. Note: potency is the fitted concentration of half-maximal effect. The gist of the method:
as §1

Assay [14] can be described thus: Quantitative highthroughput screen to assess conditional lethalithy of NOMO1 cells grown in RPMI1640 with untreated serum (RPMI+s) (AID 1963876).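 For Viability: 100% = DMSO wells and 0% = empty wells without cells.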 Note: nearly all actives have a fitted effect of over 35% in size. Note: potency is the fitted concentration of half-maximal effect. Put shortly:
as §1

Cytochrome P450 3A7 (Homo sapiens), sequence (P24462 whole entry, looked up): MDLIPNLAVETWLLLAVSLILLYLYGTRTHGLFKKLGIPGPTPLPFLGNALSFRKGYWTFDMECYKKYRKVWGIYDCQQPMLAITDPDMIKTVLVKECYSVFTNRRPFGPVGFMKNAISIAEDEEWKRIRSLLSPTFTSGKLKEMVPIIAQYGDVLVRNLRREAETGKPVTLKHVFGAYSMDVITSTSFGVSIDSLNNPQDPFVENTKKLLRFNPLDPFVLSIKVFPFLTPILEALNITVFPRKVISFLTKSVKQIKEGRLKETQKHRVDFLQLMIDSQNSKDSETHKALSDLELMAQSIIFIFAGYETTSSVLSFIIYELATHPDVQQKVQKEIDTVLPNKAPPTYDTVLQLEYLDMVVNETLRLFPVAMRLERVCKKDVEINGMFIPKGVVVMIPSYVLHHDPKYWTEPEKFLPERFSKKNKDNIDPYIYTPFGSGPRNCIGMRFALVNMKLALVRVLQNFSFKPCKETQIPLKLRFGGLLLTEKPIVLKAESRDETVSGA

In the case of `Cn1nnc2c(C(N)=O)ncn2c1=O`, the Potency entry in assay [1], in [2], in [3] and in assay [8] was “inactive” throughout. Also, the Potency was 18.7 µM (active) in [4], 0.332 µM (active) in assay [5] and 0.235 µM (active) in assay [6]. In addition, the activity (max response) in assay [7] was -0.0469% and 5.28%.

Regarding `O=C(O)c1cc(=O)c2c(OCC(O)COc3cccc4oc(C(=O)O)cc(=O)c34)cccc2o1`, the Potency entry in assay [1], in assay [2], in assay [3], in assay [9], in [4] and in [10] was “inactive” each time. Also, the Potency result in assay [11], in assay [12], in assay [5], in assay [13], in assay [6] and in [8] was “inactive” throughout.

Consider `Cc1cn([C@H]2C[C@H](N=[N+]=[N-])[C@@H](CO)O2)c(=O)[nH]c1=O`, for which the Potency result in assay [1], in assay [2], in assay [3], in assay [13] and in assay [8] was “inactive” in each case. The Potency in assay [14] is 1.32 µM (active); in [10] it was 10.5 µM (active). Also, the activity (max response) in [7] is -7.12%.

For the molecule `CCn1cc(C(=O)O)c(=O)c2ccc(C)nc21`, the Potency result in assay [1], in assay [2], in [3], in [9], in assay [10] and in assay [11] was “inactive” each time. Besides, the Potency entry in assay [12], in assay [5] and in assay [8] was “inactive” in each case. Moreover, in assay [6], the Potency was 5.9 µM (active). Besides, in [7], the activity (max response) is 13.9%.

Take `CCCC(CCC)C(=O)O`: the Potency entry in assay [1], in assay [2], in assay [3], in assay [10], in assay [11] and in assay [12] was “inactive” in each case. Besides, the Potency result in assay [5], in assay [13], in assay [6] and in assay [8] was “inactive” in each case. Further, the activity (max response) in assay [7] was 6.17% and -13.6%.

In the case of `Cc1cn([C@@H]2C[C@@H](O)[C@H](CO)O2)c(=O)[nH]c1=O`, the Potency result in assay [1], in assay [2], in assay [3], in assay [14] and in assay [8] was “inactive” each time. Further, the Potency in assay [10] was 23.5 µM (active); in [11] it was 23.5 µM (active); in [12] it was 26.4 µM (active). The activity (max response) in assay [7] is -17.5%.

With `C#CCN[C@@H]1CCc2ccccc21`, the Potency result in assay [1], in assay [2], in assay [3], in [9], in assay [10] and in assay [11] was “inactive” throughout. Besides, the Potency entry in assay [12], in assay [5], in assay [6] and in assay [8] was “inactive” throughout.

Regarding `Cc1cn([C@@H]2O[C@H](CO)[C@@H](O)[C@H]2F)c(=O)[nH]c1=O`, the Potency entry in [1], in assay [2], in [3], in [4], in [10] and in assay [5] was “inactive” each time. Also, the Potency entry in assay [13], in assay [6] and in [8] was “inactive” throughout. Besides, in [7], the activity (max response) was 7.23%.

With `COc1c(O)cc2c(c1O)[C@@H]1O[C@H](CO)[C@@H](O)[C@H](O)[C@H]1OC2=O`, the Potency entry in assay [1], in assay [2] and in assay [3] was “inactive” in each case. Also, the Potency in [4] is 14.8 µM (active); in assay [10] it was 16.6 µM (active); in assay [5] it was 20.9 µM (active); in assay [13] it was 10.5 µM (active); in assay [6], 18.7 µM (active).

`Cc1cc(C(C)(C)C)cc(C)c1CC1=NCCN1`: the Potency result in [1], in [10], in assay [11], in assay [12], in [13] and in assay [6] was “inactive” each time. Moreover, the Potency result in assay [8] is “inactive”. For the same molecule, the Potency is 3.72 µM (active) in [2] and 5.25 µM (active) in [3]. Also, the activity (max response) in [7] is -1.59% and -10.9%.
